The record followed here is PubChem BioAssay AID488966 (Southern Research Specialized Biocontainment Screening …, 2010).

“And” between values parts separate entries of the source, which are not always exact repeats. Equal values may be shown once. The campaign covered roughly 340,000 compounds. About 55 (0.02%) were called active. Not all results are given here. Potency and affinity values are given separately. Values without a mark were called inactive.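 Rule for the calls: active = phage lysis inhibition, versus mean bacterial control, above a set limit; inconclusive = no clear call, values can overlap the other calls; inactive = the rest.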

This test can be described thus: protection from phage-mediated lysis, alamar blue read-out – E. coli UTI89, K1F phage, bacterial capsule biogenesis inhibitors (AID 488966).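 Note: capsule biogenesis inhibitors block K1F phage lysis so surviving cells raise fluorescence; higher fluorescence means more inhibition of phage lysis.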 The conditions noted are these: 2 h; inhibition: at 100 µM, active compounds read high unless noted; series mostly up to 300 µM. In general terms: Resazurin is reduced to fluorescent resorufin, in cell work by metabolically active cells.
A word on the inhibition: it is the relative decrease from the control value, in per cent. Regarding `CC(C)OCCCNC(=O)c1cc(-c2cccs2)nc2ccccc12`, the inhibition is 0.22%.
As for `COc1ccc(NC(=O)C2CCC(C)(C(=O)O)C2(C)C)cc1` (configuration not stated), the inhibition result was “inactive”.
Take `CC1(C(=O)O)CCC(C(=O)Nc2ccccc2)C1(C)C` (configuration not stated): the inhibition was 0.32%.
On to `CC(=O)c1ccccc1OCCCOc1cccc2cccnc12`, for which the inhibition is 0.48%.
On to `O=C(Nc1ccc(Br)cc1)c1ccc2ncsc2c1`, for which the inhibition result is “inactive”.
Consider `O=C(Nc1ccc(F)cc1)c1ccc2ncsc2c1`, for which the inhibition is 0.29%.
For `O=C(O)c1cc(-c2ccccc2)nn1CC1CC(c2cccnc2)=NO1` (configuration not stated), the inhibition is 1.3%.
On to `O=C(NCc1ccccc1)C1CCCN(S(=O)(=O)c2ccc(Br)cc2)C1` (configuration not stated), for which the inhibition was 1.64% [at 50 µM, active compounds read high].
Under `CC(C)(C)c1ccc(OCC(O)CN(CCO)CC(O)Cn2ccc3ccccc32)cc1` (configuration not stated) stands 0.2%; under `CC1(c2ccccc2)NC(=O)N(NC(=O)CSc2n[nH]c(N)n2)C1=O` (configuration not stated), 0.72%.
For the compound `COc1ccc(S(=O)(=O)N2CCN(c3ccccc3OC)CC2)cc1`, the inhibition is 0.03%.
Under `Cc1ccc(C)c(NC(=O)COC(=O)CCc2ccc(S(=O)(=O)N3CCOCC3)cc2)c1` stands -0.17%; under `CC(=O)Nc1cccc(-c2nnc(SCC(=O)N3CCCCC3)n2C)c1`, 0.94%; under `COc1ccccc1OCC(O)CN1CCN(CC(=O)Nc2c(C)cccc2C)CC1` (configuration not stated), 3.11% and 2.01%.
Take `Cc1ccc(NC(=O)CCC(=O)NNC(=O)COc2cccc3ccccc23)c(C)c1`: the inhibition is -0.27%.
For `Cc1cc(C)c(NC(=O)COc2nncc3ccccc23)c(C)c1`, the inhibition is -1.44%.
In the case of `CC(C)NC(=O)COc1cccc2ccccc12`, the inhibition is 1.21%.
Under `CC(CCc1ccccc1)NC(=O)CN1CCOc2ccccc21` (configuration not stated) stands 0.85%.
In the case of `CSc1ccc(CN(C)CC(=O)Nc2ccc(NC(C)=O)cc2)cc1`, the inhibition is -0.1%.
On to `COc1ccc(-c2nc(NCCCN(C)C)c3ccccc3n2)cc1`, for which the inhibition is 5.55%.
As for `CCN(CC)CCCNc1nc(-c2ccccc2)nc2ccccc12`, the inhibition is 0.145% [at 50 µM, active compounds read high].
With `O=C(O)CCCC(=O)Nc1cccc(C(=O)Nc2ccccc2C(=O)O)c1` the figure was 1.41%; with `O=C1c2ccccc2C(=O)c2c(Nc3ccc(CCO)cc3)ccc(O)c21`, -1.03% [at 50 µM, active compounds read high]; with `O=C1c2cccc(NCCCNCCO)c2C(=O)c2cccc(NCCCNCCO)c21`, “inactive”.
In the case of `Cc1cccc(CSC(=N)N)c1`, the inhibition was 7.29%.
Take `N=C(N)SCCc1cnc[nH]1`: the inhibition was 1.68%.
For `COC(=O)/C=C/C(=O)Nc1ccc(O)c(Cl)c1`, the inhibition is -2.78%.
As to `CN(C)CCN(C(=O)c1ccc2c(c1)OCCO2)c1nc2ccc(Cl)cc2s1`, the inhibition is 3.17% [at 50 µM, active compounds read high].
Under `COc1ccc(NC(=O)Nc2cc(C(C)(C)C)on2)cc1OC` stands 1.47% [at 50 µM, active compounds read high].
Under `O=C(NCc1ccccc1Cl)c1cc([N+](=O)[O-])ccc1Cl` stands 0.11%.
Regarding `O=S(=O)(c1ccc(S(=O)(=O)N(Cc2ccco2)Cc2ccccc2Cl)cc1)N1CCCC1`, the inhibition is 0.31%.
Consider `COc1ccc(C(C)(C)C)cc1S(=O)(=O)N1CCN(C)CC1`, for which the inhibition is 0.43%.
With `COc1ccc2c(c1)C1=C(CC2)C(c2ccc(C)cc2)NC(=S)N1` (configuration not stated) the figure was -0.41%; with `Clc1ccc(-n2nnnc2-c2cnc3ccc(Cl)cc3c2-c2ccccc2)cc1`, 0.85%; with `Cc1ccn2cc(-c3cccc(S(=O)(=O)N4CCCCC4)c3)nc2c1`, -0.04%.
On to `Cc1nc(N2CCN(C(=O)c3ccco3)CC2)c2oc3ccccc3c2n1`, for which the inhibition was 1.22%.
As for `O=C1CCc2cc(NS(=O)(=O)c3ccc(Cl)cc3)cc3c2N1CC3`, the inhibition was -0.37% [at 50 µM, active compounds read high].
With `Cc1cc(OC(=O)c2cccs2)ccc1C(C)C`, the inhibition is -0.04%.
On to `CCOC(=O)C1(Cc2ccc(Cl)cc2)CCN(C(C)Cc2ccc(O)c(OC)c2)CC1` (configuration not stated), for which the inhibition is 0.5%.
As for `COc1cc(C2C(C#N)=C(N)Oc3n[nH]c(-c4ccncc4)c32)cc(OC)c1OC` (configuration not stated), the inhibition was 1.19%.
Consider `CS(=O)(=O)N(CC(=O)NN=C1CCCCCC1)c1ccc(Oc2ccccc2)cc1`, for which the inhibition is 0.37%.
With `CCOc1cc(C2NC(=O)c3ccccc3O2)ccc1OC(C)C` (configuration not stated), the inhibition was 2.06%.
Take `Cc1noc(/C=C/c2ccco2)c1S(=O)(=O)N1CCC(C(=O)NCc2ccco2)CC1`: the inhibition was 0.57%.
`Cc1cc(N(C)/N=C/c2ccccc2O)nc(-c2ccccc2O)n1`: the inhibition was -1.22%.
`C=CCN1C(=O)CN=C1Nc1cc(C)cc(C)c1`: the inhibition was -1.02%.
Regarding `CCCNC(=O)C(=O)Nc1ccc2c(c1)N(S(=O)(=O)c1cccs1)CCC2`, the inhibition is 1.18% [at 50 µM, active compounds read high].
In the case of `O=C(Nc1ccc(Cl)c(S(=O)(=O)N2CCOCC2)c1)[C@@H]1CCCN1C(=O)c1cccs1`, the inhibition was 0.43% [at 50 µM, active compounds read high].
Under `Cc1cccc2c1nc(-c1ccccc1)n1nnnc21` stands -2.7%.
Under `O=c1c(Cl)c(NS(=O)(=O)c2ccccc2)cnn1-c1ccccc1` stands 0.1%.
As to `CCCn1nc(-c2nnc(-c3ccc(C)c(C)c3)o2)c2ccccc2c1=O`, the inhibition was 0.05%.
For the compound `O=C(NN=Cc1ccccc1O)C(O)(c1ccccc1)c1ccccc1`, the inhibition is -1.49%.
Consider `CCn1ncc(C2=NOC(C(=O)Nc3cccc(C(C)=O)c3)C2)c1C` (configuration not stated), for which the inhibition was 4.79%.
As to `COc1cccc(C2C3=C(CC(C)(C)CC3=O)Nc3cc4c(cc32)OCO4)c1` (configuration not stated), the inhibition is 2.26%.
As to `Cc1cc(C)c2c3c(oc2n1)C(=O)N(c1cccc(Cl)c1)CC(=O)N3`, the inhibition is 0.63%.
As for `Clc1ccc(-c2ccc(/C=N/Nc3nncc(-c4ccccc4)n3)o2)cc1`, the inhibition was 0.65%.
For the compound `COc1ccc(CCNC(=O)C23CCC(C)(C(=O)O2)C3(C)C)cc1OC` (configuration not stated), the inhibition was 1.58% [at 50 µM, active compounds read high].
As to `COc1ccc(NS(=O)(=O)c2cccc(C(=O)NCCCN3CCOCC3)c2)cc1`, the inhibition was 1% [at 50 µM, active compounds read high].
